# Results from the supplement of paper PMC12532568.
# Structures can show the parent of a compound that is named as a salt.
# Test system: Danio rerio larvae Tg(actc1b:ZsGreen-LC3), 3 dpf
# Test: LC3 puncta relative area vs vehicle, without NH4Cl (log2 fold change); higher = more autophagosomes
# Conditions: 10 µM; treatment time 16 h; NH4Cl: none
# Description: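 Transgenic Tg(actc1b:ZsGreen-map1lc3) zebrafish larvae (2 dpf) were treated for 16 h with Tocris library compounds at 10 µM (n = 12 larvae per compound). Skeletal-muscle LC3 puncta area relative to body area was measured by high-content confocal imaging before and after 4 h of 100 mM NH4Cl (autophagic flux), normalised to vehicle (DMSO), and reported as log2 fold change.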
row,Structure (SMILES),LC3 puncta (log2)
1,O=C(CCCN1CCC2(CC1)C(=O)N(Cc1cccc(F)c1)CN2c1ccccc1)c1ccc(F)cc1 [3'-Fluorobenzylspiperone maleate],0.503
2,NCCc1c[nH]c2ccc(C(N)=O)cc12 [5-Carboxamidotryptamine maleate],0.0843
3,CC(C(=O)OC1CC2CCC(C1)N2C)c1ccc(Br)cc1 (stereo not given) [PG-9 maleate],0.116
4,O=C(Cc1ccc(Cl)c(Cl)c1)N1CCCCC1CN1CCCC1 (stereo not given),0.372
5,CCCN(CCC)C1CCc2cccc(O)c2C1 (stereo not given) [8-Hydroxy-DPAT hydrobromide],0.14
6,N=C(NCc1ccc(Cl)cc1)SCCCc1c[nH]cn1 [Clobenpropit dihydrobromide],0.454
7,CC(=O)NCCc1c[nH]c2ccccc12 [N-Acetyltryptamine],-0.161
8,CN1C(=O)CCS(=O)(=O)C1c1ccc(Cl)cc1 (stereo not given) [Chlormezanone],-0.0101
9,CCCN[C@@H]1CCc2c(OC)cccc2[C@@H]1C [(+)-AJ 76 hydrochloride],0.121
10,CCCN(CCC)[C@@H]1CCc2c(OC)cccc2[C@@H]1C [(+)-UH 232 maleate],0.36
11,Cc1[nH]c2ccc(O)cc2c1CCN [2-Methyl-5-hydroxytryptamine hydrochloride],-0.132
12,C[C@H](N)Cc1cnc[nH]1,0.17
13,N[C@@H](Cn1oc(=O)[nH]c1=O)C(=O)O [L-Quisqualic acid],0.387
14,c1ccc2nc(N3CCNCC3)ccc2c1 [Quipazine dimaleate],0.115
15,Cc1nc(N)sc1CCN [Amthamine dihydrobromide],0.0368
16,CCCN(CCC)C1CCc2ccc(O)cc2C1 (stereo not given) [7-Hydroxy-DPAT hydrobromide],-0.0217
17,S=C(NC1CCCCC1)N1CCC(c2cnc[nH]2)CC1 [Thioperamide],0.0474
18,"c1ccc(C2CNCc3ccccc32)cc1 (stereo not given) [4-Phenyl-1,2,3,4-tetrahydroisoquinoline hydrochloride]",0.365
19,c1ccc(CCCCN2CCC(c3ccccc3)CC2)cc1 [4-PPBP maleate],0.0152
20,C(=C\c1ccccc1)/CN1CCN(CCOC(c2ccccc2)c2ccccc2)CC1,0.421

row,Structure (SMILES),LC3 puncta (log2)
1,C=CCN1C[C@H](C)N([C@H](c2ccc(C(=O)N(CC)CC)cc2)c2cccc(OC)c2)C[C@H]1C,0.784
2,NC(C(=O)O)c1nn[nH]n1 (racemic) [(RS)-(Tetrazol-5-yl)glycine],0.24
3,N[C@@]1(C(=O)O)CC[C@@H](C(=O)O)C1,0.259
4,Cc1ccc(C[N+](C)(C)C)o1 [5-Methylfurmethiodide],-0.0134
5,c1ccc2c(c1)[I+]c1ccccc1-2 [Diphenyleneiodonium chloride],0.217
6,CC(CN)CC(=O)O (stereo not given) [3-Methyl-GABA],0.26
7,Fc1ccc(C(OCCN2CCN(CCCc3ccccc3)CC2)c2ccc(F)cc2)cc1,0.491
8,Fc1ccc(C(OCCN2CCN(C/C=C/c3ccccc3)CC2)c2ccc(F)cc2)cc1,0.527
9,Cc1onc(O)c1CC(N)C(=O)O (racemic),-0.391
10,CCCN(C/C=C/I)C1CCc2ccc(O)cc2C1 (stereo not given) [7-Hydroxy-PIPAT maleate],-0.263
11,O=C1NCN(c2ccccc2)C12CCN(CC1COc3ccccc3O1)CC2 (stereo not given) [Spiroxatrine],0.423
12,"CC(=O)N1CC[N+](C)(C)CC1 [4-Acetyl-1,1-dimethylpiperazinium iodide]",-0.21
13,CCC(Oc1ccc(Cl)cc1)C(=O)OC1C[C@H]2CC[C@@H](C1)N2C (stereo not given in full) [SM-21 maleate],0.226
14,c1ccc(CCCN2CCN(CCOC(c3ccccc3)c3ccccc3)CC2)cc1,0.0674
15,COC(=O)[C@@H](N)CCCNC(=N)N[N+](=O)[O-] [L-NAME hydrochloride],-0.0167
16,CN(C(=O)Cc1ccccc1)C(CN1CCCC1)c1ccccc1 (stereo not given) [N-MPPP Hydrochloride],0.385
17,Oc1ccc2c3c1O[C@H]1c4c(c5ccccc5n4Cc4ccccc4)C[C@@]4(O)C(C2)N(CC2CC2)CC[C@]314 [N-Benzylnaltrindole hydrochloride],0.458
18,NCC(CS(=O)(=O)O)c1ccc(Cl)cc1 (stereo not given) [Saclofen],-0.022
19,c1ccc2c(c1)OCC(C1=NCCN1)O2 (stereo not given) [Idazoxan hydrochloride],0.411
20,Cn1cnc(CCN)c1 [N?-Methylhistamine dihydrochloride],0.287
